Bioassay records deposited in PubChem by Broad Institute.
aSyn 5UTR act – Activators working through SNCA 5'UTR binding (MLPCN) | activity score, % (tested at 7.5 µM), hits read low | actives 7.1% (n = 300,000) | alpha-synuclein 5'UTR reporter, activators screen; in the data active = activity score below about -60%
The depositor's hits bear a star. Not all results are given here.

SMILES	aSyn 5UTR act
c1ccc(-c2noc(COc3ccc4c(c3)OCO4)n2)cc1	-192*
Oc1cccc(/C=N/Nc2ccc(Cl)nn2)c1	-171*
CCN1C(=O)/C(=C/N2CCc3ccccc3C2)SC1=S	-108*
Cc1ccc(/C=N/Nc2cccc3cccnc23)c(O)c1	-271*
c1ccc(-c2nc(C3CCCCC3)no2)cc1	-204*
CCCCC(=O)N1CCN(c2nc3ccc(Cl)cc3s2)CC1	-148*
Cc1ccc(-n2nnc(-c3ccnc4ccccc34)n2)cc1	-191*
O=C(N/N=C/c1ccc(OCc2ccccc2)cc1)c1cc[n+](Cc2ccccc2)cc1	-77*
COc1ccc(NC(=O)c2cnn(-c3ccccc3)c2C)cc1OC	-153*
Cc1ccc(-c2onc3ccc(C=O)cc23)cc1	-139*
CC(C)(C)C(=O)NC(=S)Nc1ccc(F)cc1	-84*
Cc1ccc(SCC(=O)Nc2ccc(-c3nnc(-c4ccco4)o3)cc2)cc1	-106*
Cc1cc(C)c(C)c(N=Nc2nc3ccccc3n2C)c1C	-75*
COc1cc(C(=O)Nc2ccc3nc(N4CCN(C)CC4)cc(C)c3c2)cc(OC)c1OC	-103*
CCC1=Nc2cc(C(=O)NCc3ccco3)ccc2Sc2ccc(C)cc21	104
O=[N+]([O-])c1ccc(Cl)c(S(=O)(=O)Nc2cccc(-c3ccc(N4CCOCC4)nn3)c2)c1	-108*
O=C1C2C3C=CC(C4CC34)C2C(=O)N1/N=C/c1c[nH]c2ccccc12 (stereo unspecified)	-141*
CCc1ccc(NC(=O)c2cnc(SC)nc2C)cc1	-93*
CCOC(=O)Nc1ccc2c(COC(=O)c3ccccc3O)cc(=O)oc2c1	-83*
Cc1nc(NC(=O)c2ccccc2)sc1-c1csc(Nc2ccc(C(=O)O)cc2)n1	-73*
O=C(CCN1C(=O)/C(=C\C=C\c2ccccc2)SC1=S)Nc1ccc(C(=O)O)cc1	-69*
Cc1ccc(C)c(CNC(=O)Nc2ccccc2)c1	-147*
CC(=O)Nc1nnc(-c2ccc3c(c2)CCCC3)o1	-67*
Brc1ccc(N/N=C(/N=Nc2nn[nH]n2)c2ccccc2)cc1	97
CCc1cc2c(=O)n(C(C)C(=O)OC3CCCCC3)cnc2s1 (stereo unspecified)	-137*
SMILES	aSyn 5UTR act
Cc1ccc(C(=O)CC(=O)c2cc(Cl)ccc2O)cc1	-151*
N/C(=N\OC(=O)c1ccccc1[N+](=O)[O-])c1cccnc1	-97*
C/C(=N\Nc1nc2ccccc2[nH]1)c1ccccn1	87
O=C(Nc1nc2c(F)cccc2s1)c1ccc([N+](=O)[O-])o1	-95*
COc1ccc(-c2cn3cc(C(=O)NN)ccc3n2)cc1	-92*
Cc1ccc2c(Cl)c(C(=O)Nc3ccc4c(c3)OCO4)sc2c1	-148*
CCOc1ccc(N=c2scc(-c3ccccc3)n2CCO)cc1	-104*
O=C(NC(=S)Nc1ccc2c(c1)OCCO2)c1ccc(F)cc1Cl	-136*
Oc1c(CN2CCN(c3ccccc3)CC2)cc(Br)c2cccnc12	85
COc1ccc(-c2nnc(SCC(C)C)o2)cc1	-102*
COc1ccc(Cn2c(C3CC3)nc3ccc(NC(=O)C4CC4)cc3c2=O)cc1	-280*
Cc1ccc(C(=O)Nc2ccccc2OC(F)F)cc1	-62*
O=C(NNC(=O)c1ccccc1OCc1ccccc1)c1ccccc1F	-85*
COC(=O)c1ccc(NC(=O)Nc2ccc(F)cc2F)cc1	-111*
Nc1nnc(/C=C/c2ccccc2Cl)s1	-81*
CC(=O)Nc1cccc(C(=O)/C=C/c2ccc(Br)cc2)c1	-76*
Cc1ccc(NC(=S)C2=C(O)c3ccccc3N(C)S2(=O)=O)cc1	-100*
O=C(NC1CCCCC1)c1cc(-c2ccco2)on1	-128*
CCN(CC)c1ccc(NC(=O)c2ccc(Br)o2)cc1	-151*
CCCc1ccc2oc(C(=O)N3CCCC3)c(C)c2c1	-179*
COc1cccc2sc(Nc3nnc(-c4ccccc4Cl)o3)nc12	66
O=C(NCCc1ccc2c(c1)OCCO2)c1ccccc1F	-110*
c1cn2cc(CSC3CCCCC3)nc2s1	-130*
O=C(N/N=C/c1ccsc1)c1c[nH]c2ccccc12	-126*
COc1cccc(C(=O)Nc2ccc(F)cc2F)c1	-114*
SMILES	aSyn 5UTR act
Cn1c(=NC(=O)c2ccccc2[N+](=O)[O-])sc2cccc(F)c21	-110*
COc1ccc(/C=N/Nc2cc(C)nc3ccc(Br)cc23)cc1	100
CCOc1ccc(-c2nnc(NC(=O)c3ccc(OCC(C)C)c(OC)c3)o2)cc1	58
CN(C(=O)COC(=O)c1cc(-c2ccc(Cl)s2)nc2ccccc12)C1CCS(=O)(=O)C1 (stereo unspecified)	-82*
CC(=O)N(C)c1ccc(NC(=O)c2ccco2)cc1	-80*
Clc1ccc(-c2cn3c(n2)CCC3)cc1	-192*
Cn1c(=NC(=O)COc2ccccc2)sc2cccc(F)c21	-150*
O=c1cc(-c2ccco2)oc2ccc(Cl)cc12	-96*
O=C(/C=C/N1CCOCC1)c1cc2ccccc2o1	-82*
O=C(Nc1cccc(F)c1)Nc1cccc(Cl)c1	-84*
CCCc1ccc2oc(C(=O)N(C)Cc3cnccn3)c(C)c2c1	-73*
Cc1ccccc1C(=O)Oc1ccc2ccc(O)cc2c1	-162*
CC1Oc2ccccc2C=C1/C=C1/SC(N2CCOCC2)=NC1=O (stereo unspecified)	-108*
O=C1c2ccccc2C(=O)N1CCc1c[nH]c2ccccc12	-172*
CCCCn1nc(NC(=O)COC)c2cc3cc(OC)ccc3nc21	-78*
CCOC(=O)C1CCCN(Cc2cc(=O)oc3cc(C)ccc23)C1 (stereo unspecified)	-75*
CCOC(=O)c1cnc2c(-c3cccc(Br)c3)cnn2c1C	-127*
Cc1cc(C(=O)O/N=C(\N)c2ccncc2)ccc1[N+](=O)[O-]	-124*
Cc1ccc(OCCSc2nc(N)cc(N)n2)cc1	-120*
O=C(/C=C/c1ccccc1Cl)c1ccc[nH]1	-343*
N#C/C(=C\c1ccco1)Sc1nc2ccccc2s1	-84*
O=C(NCc1nc2ccccc2[nH]1)c1cccs1	-64*
Cc1cc(C(=O)NC2CCCCCCC2)ccc1[N+](=O)[O-]	-141*
CCOC(=O)Cc1csc(NC(=O)c2ccco2)n1	-162*
CNc1nn(-c2cccc(Cl)c2)nc1N	-97*
SMILES	aSyn 5UTR act
Cc1cc(-c2sccc2Br)nc(-n2cccc2)n1	-87*
Cc1cc(NCCCn2ccnc2)n2ncc(-c3ccc(Cl)cc3)c2n1	60
Cc1ccccc1Cn1c(=O)n(Cc2ccco2)c(=O)c2ccccc21	56
CSc1ccccc1OCc1cc(C(=O)NC(C)c2cnn(C)c2)no1 (stereo unspecified)	-62*
Cc1ccc(C(=O)Nc2ccc3c(c2)OCO3)o1	-118*
CC(/C=N/N1CCN(c2ccccn2)CC1)=C\c1ccccc1	-134*
Fc1ccc2nc(Nc3nc4cc5c(cc4s3)OCCO5)sc2c1	-128*
O=C(c1cc2ccccc2oc1=O)N(Cc1ccccc1F)C1CCS(=O)(=O)C1 (stereo unspecified)	-95*
CC1(C)C=Cc2cc(-c3coc4cc(O)cc(O)c4c3=O)cc(O)c2O1	-149*
CCCOc1ccc(C(=O)Nc2ccc3c(c2)OCO3)cc1	-95*
CCOc1ccc(C(=O)Cn2cnc3ccccc3c2=O)cc1	-94*
CC(=O)Oc1ccccc1-c1nc(C)nc(N(C)C(C)=O)n1	-70*
Cc1ccnc(NC(=O)c2ccc(Cl)s2)c1	-104*
CSCc1c(C(=O)NC2CCCc3ccccc32)oc2ccccc12 (stereo unspecified)	51
